Here are results for 25 compounds from PubChem BioAssay (EPA / NIEHS).

Read-out in test [1]: Tissue plasminogen activator (tPA), PLAT (gene 5327)
The test is described as follows: BSK_BE3C_tPA: BioMAP Diversity Plus: BE3C Assay for Tissue plasminogen activator (tPA) Biomarker Activity (AID 2283041).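 As to outcome: tPA level quantified by ELISA one day after compound addition.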 The settings on record: primary human bronchial epithelial cells; actives raise or lower the signal. In a few lines:
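Gain- or loss-of-signal in tPA, measured by ELISA, derived by bidirectional fitting against DMSO. Cells: human primary bronchial epithelial; read at 24 h after chemical dosing.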

Read-out in test [2]: Interleukin-8 (IL8), CXCL8 (gene 3576)
The experiment in a line: BSK_CASM3C_IL8: BioMAP Diversity Plus: CASM3C Assay for Interleukin-8 (IL8) Biomarker Activity (AID 2283042).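 Also: IL-8 protein level quantified by ELISA.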 The settings on record: primary human coronary artery smooth muscle cells; actives raise or lower the signal.

Read-out in test [3]: Human Leukocyte Antigen - DR isotype (HLADR), HLA-DRA (gene 3122)
The experiment in a line: BSK_CASM3C_HLADR: BioMAP Diversity Plus: CASM3C Assay for Human Leukocyte Antigen - DR isotype (HLADR) Biomarker Activity (AID 2283043).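 Also: cell-surface HLA-DR protein level quantified by ELISA.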 The settings on record: primary human coronary artery smooth muscle cells; actives raise or lower the signal.

Read-out in test [4]: Macrophage colony-stimulating factor (MCSF), CSF1 (gene 1435)
The experiment in a line: BSK_CASM3C_MCSF: BioMAP Diversity Plus: CASM3C Assay for Macrophage colony-stimulating factor (MCSF) Biomarker Activity (AID 2283044).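 Also: M-CSF protein amount quantified by ELISA after 24 h exposure.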 The settings on record: primary human coronary artery smooth muscle cells; actives raise or lower the signal.

Read-out in test [5]: Low-density lipoprotein receptor (LDLR), LDLR (gene 3949)
The test is described as follows: BSK_CASM3C_LDLR: BioMAP Diversity Plus: CASM3C Assay for Low-density lipoprotein receptor (LDLR) Biomarker Activity (AID 2283045).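 Also: LDLR protein level on the cell surface quantified by ELISA.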 The settings on record: primary human coronary artery smooth muscle cells; actives raise or lower the signal.

Read-out in test [6]: Monocyte Chemoattractant Protein-1 (MCP1), CCL2 (gene 6347)
The test is described as follows: BSK_CASM3C_MCP1: BioMAP Diversity Plus: CASM3C Assay for Monocyte Chemoattractant Protein-1 (MCP1) Biomarker Activity (AID 2283046).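 Also: MCP-1 level quantified by ELISA 24 h after dosing.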 The settings on record: primary human coronary artery smooth muscle cells; actives raise or lower the signal.

The nature of test [7]: BSK_CASM3C_Proliferation: Cell Proliferation Assessment in the BioMAP Diversity Plus: CASM3C Assay (AID 2283047).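 Also: sulforhodamine B total protein stain as relative cell number at 560 nm; sub-confluent cells exposed 48 h before staining; fitted both ways against DMSO so gain or loss of cell number.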 The settings on record: primary human coronary artery smooth muscle cells.
Read-out in test [8]: Monokine induced gamma interferon (MIG), CXCL9 (gene 4283)
The experiment in a line: BSK_CASM3C_MIG: BioMAP Diversity Plus: CASM3C Assay for Monokine induced gamma interferon (MIG) Biomarker Activity (AID 2283048).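 Also: MIG protein level measured by ELISA.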 The settings on record: primary human coronary artery smooth muscle cells; actives raise or lower the signal.

Read-out in test [9]: serum amyloid A (SAA), SAA1 (gene 6288)
The experiment in a line: BSK_CASM3C_SAA: BioMAP Diversity Plus: CASM3C Assay for serum amyloid A (SAA) Biomarker Activity (AID 2283049).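 Also: SAA protein level quantified by ELISA.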 The settings on record: primary human coronary artery smooth muscle cells; actives raise or lower the signal.

Test [10] can be described thus: BSK_CASM3C_SRB: Viability Assessment in the BioMAP Diversity Plus: CASM3C Assay (AID 2283050).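 Also: total protein by SRB staining as cytotoxicity measure in parallel cultures; cells exposed to compound for 24 h.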 The settings on record: primary human coronary artery smooth muscle cells.

Broadly, the AC50 is the concentration giving half of the maximal activity seen.

“And” between values parts separate entries of the source, which are not always exact repeats. Equal entries are not always repeated. Where a structure was tested more than once in an assay, its records may differ in their call. The source made the active and inactive calls. The calls were made as follows: active = hit-call score of the fitted dose curve at least 0.9, where 1 is the maximum; inactive = score below 0.9.

As for `CC(C)(COC(=O)c1ccccc1)COC(=O)c1ccccc1`, the outcome in test [1], in test [2], in test [3], in test [4], in [5] and in test [6] was inactive. Also, the result in test [7], in test [8], in test [9] and in test [10] was inactive.
`COC(=O)c1ccc(C)cc1`: the outcome in test [1], in [2], in [3], in [4], in test [5] and in [6] was inactive. For the same compound, the result in test [7], in [8], in test [9] and in [10] was inactive.
With `CC(=O)[C@H]1CC[C@H]2[C@@H]3CC=C4C[C@@H](O)CC[C@]4(C)[C@H]3CC[C@]12C`, the outcome in test [1], in [2], in test [3], in test [4], in [5] and in test [6] was inactive. The result in test [7], in [8], in [9] and in [10] was inactive. For the same compound, the results for the AC50 in [5], in test [6] and in test [7] were 1.86 µM (active), 10.9 µM (active) and 6.96 µM (active), respectively.
For the compound `Nc1cc([N+](=O)[O-])ccc1O`, the outcome in test [1], in test [2], in test [3], in test [4], in [5] and in test [6] was inactive. The result in [7], in test [8], in test [9] and in [10] was inactive. Moreover, the half-maximal activity concentration (AC50) in test [3] is 11.8 µM (active).
As for `CC(=O)Nc1ccccc1O`, the result in test [1], in test [2], in test [3], in test [4], in [5] and in test [6] was inactive. Moreover, the result in [7], in [8], in test [9] and in test [10] was inactive.
As to `COc1cc(C=O)ccc1OC(=O)C(C)C`, the outcome in test [1], in test [2], in test [3], in test [4], in [5] and in test [6] was inactive. For the same compound, the outcome in [7], in test [8], in test [9] and in test [10] was inactive. Also, the AC50 in test [4] is 2.86 µM (active); in test [5], 0.15 µM (active).
`CCCCC(CC)COC(=O)/C=C\C(=O)OCC(CC)CCCC` (stereo not drawn): the outcome in test [1], in [2], in [3], in [4], in test [5] and in test [6] was inactive. For the same compound, the outcome in [7], in [8], in [9] and in test [10] was inactive.
With `OC[C@H]1O[C@H](O[C@]2(CCl)O[C@H](CCl)[C@@H](O)[C@@H]2O)[C@H](O)[C@@H](O)[C@H]1Cl`, the outcome in test [1], in [2], in test [3], in test [4], in [5] and in [6] was inactive. For the same compound, the outcome in [7], in test [8], in test [9] and in [10] was inactive.
Turning to `O=C(O)C[C@H](O)C[C@H](O)/C=C/c1c(C2CC2)nc2ccccc2c1-c1ccc(F)cc1`, the AC50 in test [1] was 0.0843 µM (active); in [4], 0.0636 µM (active); in [6], 0.0117 µM (active); in test [7], 0.129 µM (active). Moreover, the outcome in test [2], in test [3], in test [5], in [8], in test [9] and in [10] was inactive.
For the compound `C=C(C)C(=O)O[C@H]1C[C@@H]2CC[C@@]1(C)C2(C)C`, the concentration at half-maximal activity (AC50) in [1] was 20 µM (active); in [2], 22.3 µM (active); in test [3] it was 8.32 µM (active); in test [4], 7.53 µM (active); in test [6] it was 12.4 µM (active); in test [7] it was 23.5 µM (active). Besides, the concentration at half-maximal activity (AC50) in test [8] is 27.1 µM (active); in test [10], 13.2 µM (active). For the same compound, the outcome in test [5] and in test [9] was inactive.
Take `O=C=NC1CCC(CC2CCC(N=C=O)CC2)CC1` (stereo not drawn): the result in [1], in test [2], in test [3], in [4], in [6] and in [8] was inactive. The result in [9] and in [10] was inactive. Moreover, the AC50 was 0.0156 µM (active) in [5] and 0.0151 µM (active) in test [7].
With `CCCCCCCCC=O`, the result in test [1], in test [2], in [3], in [4], in [5] and in test [6] was inactive. The result in test [7], in test [8], in test [9] and in [10] was inactive.
On to `O=C1OC2(c3cc(Br)c(O)c(Br)c3Oc3c2cc(Br)c(O)c3Br)c2c(Cl)c(Cl)c(Cl)c(Cl)c21`, for which the concentration at half-maximal activity (AC50) was 0.744 µM (active) in test [1] and 0.0114 µM (active) in test [6]. The result in [2], in test [3], in test [4], in [5], in test [7] and in [8] was inactive. Also, the result in test [9] and in test [10] was inactive.
For `O=[N+]([O-])c1cc(C(F)(F)F)ccc1Cl`, the result in [1], in test [2], in [3], in [4], in [5] and in test [6] was inactive. The outcome in test [7], in test [8], in [9] and in [10] was inactive.
Regarding `CC(=O)OCCC(C)CC(C)(C)C` (stereo not drawn), the result in test [1], in test [2], in [3], in test [4], in test [5] and in test [6] was inactive. Besides, the outcome in test [7], in [8], in [9] and in test [10] was inactive. In test [3], the half-maximal activity concentration (AC50) was 5 µM (active).
Consider `Cc1ccc(O)c(C(C)(C)C)c1`, for which the result in test [1], in [2], in [4], in [5] and in test [9] was inactive. Also, the AC50 in test [3] was 26.8 µM (active); in [6], 33.4 µM (active); in test [7] it was 29.1 µM (active); in test [8], 33.2 µM (active); in [10] it was 24.6 µM (active).
For the compound `CCCCC/C=C/C=C/C=O`, the result in [1], in test [2], in test [5], in test [8] and in test [9] was inactive. Also, the AC50 in test [3] is 23.7 µM (active); in test [4] it was 20 µM (active); in [6], 36.1 µM (active); in [7] it was 30.3 µM (active); in test [10], 32.3 µM (active).
As for `CN(CCOc1ccc(CC2SC(=O)NC2=O)cc1)c1ccccn1` (stereo not drawn), the result in test [1], in test [2], in [3], in test [4], in test [6] and in [7] was inactive. Further, the outcome in test [8], in test [9] and in test [10] was inactive. In test [5], the AC50 is 4.98 µM (active).
With `CC1COc2ccccc2N1C(=O)C(Cl)Cl` (stereo not drawn), the AC50 in test [1] is 3.04 µM (active); in test [3], 2.96 µM (active); in test [4], 0.0828 µM (active); in test [7], 8.84 µM (active); in test [10], 5.64 µM (active). In addition, the result in [2], in test [5], in test [6], in test [8] and in test [9] was inactive.
For the compound `N#Cc1ccc(CC(=NNC(=O)Nc2ccc(OC(F)(F)F)cc2)c2cccc(C(F)(F)F)c2)cc1`, the result in test [1], in [2], in test [3], in test [4], in [5] and in test [6] was inactive. The outcome in test [7], in test [8], in test [9] and in test [10] was inactive.
With `CC1CCC(C(C)CS)CC1S` (stereo not drawn), the result in test [1] was inactive. Also, the concentration at half-maximal activity (AC50) in test [2] was 20 µM (active); in test [3], 35.8 µM (active); in [4] it was 22.3 µM (active); in [5] it was 20 µM (active); in test [6], 30.9 µM (active); in [7] it was 29.6 µM (active). The half-maximal activity concentration (AC50) in [8] is 36.5 µM (active); in test [9] it was 20 µM (active); in [10], 29.7 µM (active).
`CCCCC(CC)COCCC#N` (stereo not drawn): the outcome in test [1], in test [2], in test [3], in [4], in [6] and in test [7] was inactive. Also, the outcome in test [8], in [9] and in test [10] was inactive. Further, the AC50 in test [5] was 0.151 µM (active).
Take `C[C@H]1C[C@@H]2[C@H]([C@@H](O)C[C@@]3(C)[C@H]2CC[C@]3(O)C(=O)CO)[C@@]2(C)C=CC(=O)C=C12`: the result in test [1], in [3], in [5], in test [6], in [7] and in test [8] was inactive. Moreover, the outcome in [10] was inactive. Moreover, the AC50 in test [2] was 471 nM (active) and 1.18 µM (active); in test [4], 0.15 µM (active); in test [6], 4.62 µM (active); in [9] it was 0.15 µM (active).
Take `NCCNCCN`: the result in [1], in test [2], in test [3], in test [4], in test [5] and in test [6] was inactive. The outcome in test [7], in test [8], in test [9] and in [10] was inactive.
Take `CCC(=O)OCc1ccccc1`: the outcome in [1], in [2], in [3], in test [4], in test [5] and in [6] was inactive. Further, the result in test [7], in test [8], in test [9] and in test [10] was inactive.
